Assay results: ChEMBL document CHEMBL3988442, “University of Dundee, Small-Polar-MMV Screening Library” (2021)
Hit rate of the full screen: of about 69,000 compounds, about 420 (0.61%) showed an effect of 50% or more. Shown is part of a subset that was picked to be rich in strong results.

These compounds were tested against T1, Histidine--tRNA ligase (Leishmania infantum) (UniProt A4I591) (assay: Leishmania infantum Histidine tRNA synthetase (LdHisRS)). Settings: 30 µM.
T1 sequence (whole entry): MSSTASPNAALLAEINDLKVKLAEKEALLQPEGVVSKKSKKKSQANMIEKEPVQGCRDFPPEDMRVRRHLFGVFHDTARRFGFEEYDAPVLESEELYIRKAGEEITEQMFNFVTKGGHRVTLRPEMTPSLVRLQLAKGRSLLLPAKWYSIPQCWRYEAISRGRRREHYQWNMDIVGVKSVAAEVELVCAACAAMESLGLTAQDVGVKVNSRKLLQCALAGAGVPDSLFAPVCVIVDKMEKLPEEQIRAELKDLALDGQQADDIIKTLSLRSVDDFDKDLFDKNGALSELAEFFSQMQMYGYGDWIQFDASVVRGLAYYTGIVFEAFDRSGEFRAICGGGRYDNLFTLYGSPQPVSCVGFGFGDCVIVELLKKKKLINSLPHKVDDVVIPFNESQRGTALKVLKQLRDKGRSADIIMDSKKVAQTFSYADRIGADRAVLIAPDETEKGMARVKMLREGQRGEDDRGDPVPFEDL
Type: functional
Parameters: scale not given: in the data most compounds retested in dose-response had high values

Compound	Percent Effect [%]
COc1ccc2c(c1)c(C(=O)Nc1nnn[nH]1)cn2C	18.8
Cc1noc(C)c1CN1CC[C@H]2OCC[C@@]2(C(=O)N2CCCO2)C1	17.6
O=C1[C@H]2CN(CC3CC3)C[C@H]2CN1c1ccsc1	3.01
c1cc(COC[C@]23COC[C@H]2CN(Cc2ccsc2)C3)ccn1	10.1
CNCCc1nc2cc(F)ccc2[nH]1	55.3
COc1ccc(CCN)cc1-c1ccc(O)cc1	-4.22
Clc1cc(CN2CCCN3CCCC3C2)c2ncccc2c1 (stereo not given)	62.9
CNc1ncccc1CN1CCN2CCN(C)CC2C1 (stereo not given)	6.33
CNCCc1nc2cc(Cl)ccc2[nH]1	14.6
COc1ccc(CCN)cc1-c1ccc(S(C)(=O)=O)cc1	23.9
COc1ccc2c(c1)c(C(=O)Nc1nnn[nH]1)cn2C(C)C	52.1
COc1ccc(CCN)cc1-c1ccc(C(N)=O)cc1	71.8
Cc1cccc2cc(CN3CCCN4CCC[C@H]4C3)c(=O)[nH]c12	17.5
O=C1[C@@H]2CCN(C3CCC3)C[C@@H]2OCCN1Cc1ccncc1	17.2
COc1ccc2c(c1)c(C(=O)Nc1n[nH]c(C(C)C)n1)cn2C(C)C	22.9
CN1C(Cn2cccn2)C[C@@H]2CN(Cc3cccnc3)CC[C@@H]21 (stereo not given in full)	13.7
c1cnc(N2CCO[C@H]3CN(CC4CCOCC4)C[C@H]32)nc1	11.7
CCNCCc1nc2cc(F)ccc2[nH]1	25.8
O=C1[C@H]2CN(Cc3ccccn3)C[C@H]2CN1c1ccsc1	6.42
CNC(=O)[C@H]1C[C@@H]2CN(c3cc(OC)ncn3)C[C@@H]2N1C(C)C	-7.02
